# According to PubChem BioAssay (Tox21):
# Inconclusive results are not listed. A call without a number means that no potency is given here. Calls of active or inactive are those of the source. Unless noted, the call rests on the fitted dose curve.
# How the values were obtained:
# [1] = Nuclear factor erythroid 2-related factor 2/antioxidant responsive element (Nrf2/ARE) small molecule agonists: luciferase reporter gene qHTS assay in human keratinocytes (AID 1919969); further: nearly all actives have a fitted effect of over 35% in size; further: potency means the concentration at half of the fitted maximal effect
# [2] = biological target: Gonadotropin-releasing hormone receptor (Homo sapiens) (UniProt P30968); test: Human gonadotropin-releasing hormone receptor (GnRHR) small molecule agonists, calcium flux assay in GnRHR-HEK293 cells (AID 1920063); further: nearly all actives have a fitted effect of over 35% in size
# Chain of Gonadotropin-releasing hormone receptor (Homo sapiens) (P30968 whole entry, looked up): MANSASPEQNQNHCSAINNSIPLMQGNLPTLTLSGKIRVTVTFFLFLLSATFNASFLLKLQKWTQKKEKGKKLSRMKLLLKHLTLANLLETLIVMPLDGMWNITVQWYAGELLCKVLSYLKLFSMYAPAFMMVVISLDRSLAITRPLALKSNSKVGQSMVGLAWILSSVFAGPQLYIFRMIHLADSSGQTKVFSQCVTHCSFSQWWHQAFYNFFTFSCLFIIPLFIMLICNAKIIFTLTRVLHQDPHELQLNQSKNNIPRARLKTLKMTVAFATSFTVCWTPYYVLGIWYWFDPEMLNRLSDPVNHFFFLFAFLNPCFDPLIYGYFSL
# In short: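 We seeded human GnRHR-expressing HEK293 cells for 18 hours, loaded them with calcium dye for an hour at 37 C, added test compounds, and recorded fluorescence intensity kinetically for three minutes.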
# [3] = biological target: KiSS-1 receptor (Homo sapiens) (UniProt Q969F8); test: Human kisspeptin (KISS1R) small molecule agonists, calcium flux assay in KISS1R-HEK293 cells (AID 1920064; active means well fitted activation curve with a large enough effect in the repeat runs)
# Chain of KiSS-1 receptor (Homo sapiens) (Q969F8 whole entry, looked up): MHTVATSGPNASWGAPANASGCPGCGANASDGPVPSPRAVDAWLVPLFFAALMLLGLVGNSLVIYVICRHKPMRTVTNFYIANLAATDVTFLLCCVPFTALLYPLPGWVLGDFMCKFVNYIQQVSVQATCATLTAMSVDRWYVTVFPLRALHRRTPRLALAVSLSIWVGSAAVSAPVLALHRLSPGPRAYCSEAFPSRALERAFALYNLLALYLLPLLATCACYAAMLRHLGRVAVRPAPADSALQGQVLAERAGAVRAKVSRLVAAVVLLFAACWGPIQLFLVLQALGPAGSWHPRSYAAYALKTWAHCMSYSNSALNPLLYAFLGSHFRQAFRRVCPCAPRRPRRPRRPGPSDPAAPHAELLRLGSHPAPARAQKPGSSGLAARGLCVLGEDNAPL
# In short: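 Kinetic calcium assay, 1 s sampling over 3 min at Ex/Em 480/540, in HEK293 cells engineered with human KISS1R; compounds delivered in DMSO after 1 h dye loading.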
# [4] = G protein-coupled receptor (GPCR) small molecule agonists, calcium flux assay: HEK293 wild type cell line counter screen (AID 1920065)
# In short: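 Calcium-sensitive dye, loaded 1 h at 37 C into cells cultured 18 h, reports compound-evoked calcium release as fluorescence (Ex/Em 480/540), measured over 3 min. Agonist mode; 15-point titrations, triplicate.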
# [5] = p53 small molecule agonists, cell-based qHTS assay with human liver microsomes: qHTS cell viability counter screen (AID 1963579); further: nearly all actives have a fitted effect of over 45% in size
# In short: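 Metabolic activation used human liver microsomes and NADPH, both 0.5 mg/mL final, over 16 hours at 37 C on p53RE-bla cells (4,000/well). Cytotoxicity measured by CellTiter-Glo luminescence, 30 min at room temperature.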
# [6] = p53 small molecule agonists, cell-based qHTS assay with rat liver microsomes: qHTS cell viability counter screen (AID 1963580); further: nearly all actives have a fitted effect of over 45% in size
# In short: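 In HCT-116 cells carrying a p53 response element-bla reporter, compounds were metabolically activated in situ by rat liver microsomes with NADPH over 16 h. Cell ATP content then served as the cytotoxicity measure.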
# [7] = p53 small molecule agonists, cell-based qHTS assay: qHTS cell viability counter screen (AID 1963581); further: nearly all actives have a fitted effect of over 45% in size
# In short: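 Following 5 h attachment, HCT-116 p53RE-bla cells took up compound for 16 h at 37 C; the reporter was read with B/G FRET substrate (2 h RT), and viability then via CellTiter-Glo ATP luminescence.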
# [8] = biological target: 5-hydroxytryptamine receptor 2A (Homo sapiens) (UniProt P28223); test: 5-hydroxytryptamine receptor 2A (HTR2A) small molecule antagonists, cell-based qHTS assay (AID 1963586); further: nearly all actives have a fitted effect of over 45% in size
# Chain of 5-hydroxytryptamine receptor 2A (Homo sapiens) (P28223 whole entry, looked up): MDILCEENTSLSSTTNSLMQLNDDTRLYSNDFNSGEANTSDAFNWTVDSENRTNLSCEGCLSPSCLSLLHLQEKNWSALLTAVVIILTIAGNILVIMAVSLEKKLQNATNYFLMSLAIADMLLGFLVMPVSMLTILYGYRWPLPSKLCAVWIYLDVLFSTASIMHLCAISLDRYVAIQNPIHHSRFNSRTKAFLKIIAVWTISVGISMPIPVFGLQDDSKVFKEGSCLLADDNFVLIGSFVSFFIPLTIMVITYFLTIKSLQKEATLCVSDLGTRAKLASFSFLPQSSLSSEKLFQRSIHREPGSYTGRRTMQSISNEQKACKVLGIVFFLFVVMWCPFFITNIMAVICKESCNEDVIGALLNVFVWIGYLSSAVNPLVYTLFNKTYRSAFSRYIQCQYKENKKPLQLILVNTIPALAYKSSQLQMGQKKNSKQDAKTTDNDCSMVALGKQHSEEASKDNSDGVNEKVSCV
# In short: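 Antagonist-mode intracellular calcium assay: DOI (4 nM) added after 5 min compound pre-incubation at room temperature to dye-loaded HTR2A-CHO cells. Fluorescence followed for 3 min, sampled every second.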
# [9] = biological target: 5-hydroxytryptamine receptor 2A (Homo sapiens) (UniProt P28223); test: 5-hydroxytryptamine receptor 2A (HTR2A) small molecule agonists, cell-based qHTS assay (AID 1963587); further: nearly all actives have a fitted effect of over 30% in size
# In short: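 HTR2A-CHO cells, plated 18 h at 37 C/5% CO2, dye-loaded 1 h at 37 C; compounds in DMSO added by pin tool (agonist mode). Intracellular calcium flux read as kinetic fluorescence on FDSS over 2 min at 1 s intervals.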
# [10] = biological target: Muscarinic acetylcholine receptor M1 (Homo sapiens) (UniProt P11229); test: Cholinergic receptor muscarinic 1 (CHRM1) small molecule antagonists, cell-based qHTS assay (AID 1963588); further: nearly all actives have a fitted effect of over 40% in size
# Chain of Muscarinic acetylcholine receptor M1 (Homo sapiens) (P11229 whole entry, looked up): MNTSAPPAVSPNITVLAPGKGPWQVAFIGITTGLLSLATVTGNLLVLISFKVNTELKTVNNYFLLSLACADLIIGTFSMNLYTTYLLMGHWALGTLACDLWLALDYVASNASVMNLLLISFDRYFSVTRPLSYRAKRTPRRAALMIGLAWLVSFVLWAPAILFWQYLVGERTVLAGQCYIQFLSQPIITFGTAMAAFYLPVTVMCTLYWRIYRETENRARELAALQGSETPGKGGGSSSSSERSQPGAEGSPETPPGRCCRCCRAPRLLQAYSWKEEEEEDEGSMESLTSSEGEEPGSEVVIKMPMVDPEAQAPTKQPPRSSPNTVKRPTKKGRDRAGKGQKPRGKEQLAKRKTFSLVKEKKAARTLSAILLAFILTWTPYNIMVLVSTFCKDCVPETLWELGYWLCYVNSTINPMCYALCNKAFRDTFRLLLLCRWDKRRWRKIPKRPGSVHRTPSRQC
# In short: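 CHRM1-CHO calcium-flux assay, antagonist mode. Cells were seeded 18 h, dye-loaded 1 h at 37 C and given compound for 5 min at RT, then acetylcholine was added at 50nM. FDSS fluorescence was read 3 min; 15 concentrations, three runs.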
# [11] = biological target: Muscarinic acetylcholine receptor M1 (Homo sapiens) (UniProt P11229); test: Cholinergic receptor muscarinic 1 (CHRM1) small molecule agonists, cell-based qHTS assay (AID 1963589); further: nearly all actives have a fitted effect of over 35% in size
# In short: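 Measures agonist-induced intracellular calcium rise. Stable human CHRM1 CHO line, 1 h dye load at 37 C, compounds from DMSO, kinetic fluorescence read.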
# [12] = cAMP Responsive Elements (CRE) small molecule agonists, cell-based qHTS assay (AID 1963590)
# In short: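 A CRE-responsive beta-lactamase reporter in HEK 293T cells was used. Treatment ran 3 h at 37 C; detection used LiveBLAzer B/G FRET substrate for 2 h at room temperature.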
# [13] = biological target: Beta-2 adrenergic receptor (Homo sapiens) (UniProt P07550); test: Adrenergic beta2 receptor (ADRB2) small molecule antagonists, cell-based qHTS assay (AID 1963592); further: series mostly up to about 92 µM; nearly all actives have a fitted effect of over 50% in size
# Chain of Beta-2 adrenergic receptor (Homo sapiens) (P07550 whole entry, looked up): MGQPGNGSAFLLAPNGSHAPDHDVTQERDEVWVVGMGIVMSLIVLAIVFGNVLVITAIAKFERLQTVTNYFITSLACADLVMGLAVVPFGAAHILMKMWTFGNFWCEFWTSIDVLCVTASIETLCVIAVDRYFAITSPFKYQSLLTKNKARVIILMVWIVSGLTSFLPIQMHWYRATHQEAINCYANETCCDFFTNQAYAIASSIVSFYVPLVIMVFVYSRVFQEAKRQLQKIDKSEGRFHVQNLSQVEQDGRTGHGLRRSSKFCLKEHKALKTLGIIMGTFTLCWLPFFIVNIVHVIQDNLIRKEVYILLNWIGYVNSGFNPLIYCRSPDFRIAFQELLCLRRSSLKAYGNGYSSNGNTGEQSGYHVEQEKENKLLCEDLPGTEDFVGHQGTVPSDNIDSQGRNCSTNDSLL
# In short: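 Cells (CHO, stable ADRB2 overexpression) incubated 18-20hr at 37C; compounds added from DMSO; agonist mix (1nM isoproterenol, 100uM IBMX, 25uM Ro-20-1724) added; 0.5hr RT; d2-cAMP and anti-cAMP-cryptate added; 1hr RT; 665/615 nm read.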
# [14] = biological target: D(2) dopamine receptor (Homo sapiens) (UniProt P14416); test: Dopamine D2 receptor (DRD2) small molecule agonists, cell-based qHTS assay (AID 1963594); further: nearly all actives have a fitted effect of over 35% in size
# Chain of D(2) dopamine receptor (Homo sapiens) (P14416 whole entry, looked up): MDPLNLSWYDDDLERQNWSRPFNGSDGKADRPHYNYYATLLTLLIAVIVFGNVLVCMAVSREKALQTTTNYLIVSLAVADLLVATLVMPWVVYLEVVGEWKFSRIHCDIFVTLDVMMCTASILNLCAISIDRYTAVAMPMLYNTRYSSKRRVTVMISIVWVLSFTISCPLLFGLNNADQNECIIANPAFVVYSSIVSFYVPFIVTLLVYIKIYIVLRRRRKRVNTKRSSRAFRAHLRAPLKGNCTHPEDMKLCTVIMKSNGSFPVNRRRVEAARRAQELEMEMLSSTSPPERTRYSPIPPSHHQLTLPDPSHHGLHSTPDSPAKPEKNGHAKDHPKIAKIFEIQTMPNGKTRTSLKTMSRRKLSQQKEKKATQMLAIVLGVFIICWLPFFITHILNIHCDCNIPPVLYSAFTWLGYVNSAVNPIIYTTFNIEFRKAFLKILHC
# In short: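 HEK293 cells stably expressing DRD2 were cultured 24 h at 37 C, then given Ro20-1724 (0.1 mM final) and compounds for 10 min at room temperature. NKH477 (200nM) was then added for 30 min. cAMP was read by HTRF.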
# [15] = biological target: D(2) dopamine receptor (Homo sapiens) (UniProt P14416); test: Dopamine D2 receptor (DRD2) small molecule antagonists, cell-based qHTS assay (AID 1963595; active means well fitted inhibition curve with a large enough effect in the signal ratio in the repeat runs, with a control signal flat; the % refers to the signal ratio)
# In short: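 In this cell-based antagonist screen, compounds act for 10 min at room temperature before a 30 min challenge with 12 nM quinpirole and 200 nM NKH477. cAMP is quantified by HTRF competition in DRD2-HEK293 cells containing 0.1 mM Ro20-1724.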
# [16] = p53 small molecule agonists, cell-based qHTS assay with rat liver microsomes (AID 1963578)
# In short: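 Metabolic activation by rat liver microsomes and NADPH, each 0.5 mg/mL final, added right after compounds to p53RE-bla reporter cells (4,000/well, plated 5 h earlier). 16 h at 37 C, then LiveBLAzer substrate for 2 h at room temperature in the dark; fluorescence read-out.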
# [17] = p53 small molecule agonists, cell-based qHTS assay (AID 1963582; active means well fitted activation curve with a large enough effect in the signal ratio in the repeat runs, not every such curve was filed as active; the % refers to the signal ratio)
# In short: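 In this cell-based concentration-response screen, a p53 response element drives beta-lactamase; cells received DMSO-borne compounds after 5 h culture and were incubated a further 16 h before FRET substrate development.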
# [18] = cAMP Responsive Elements (CRE) small molecule antagonists, cell-based qHTS assay (AID 1963591; active means well fitted inhibition curve with a large enough effect in the signal ratio in the repeat runs, not every such curve was filed as active; the % refers to the signal ratio)
# In short: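 HEK293T cells carrying a CRE-driven beta-lactamase reporter receive compound and NKH477 (0.25 uM final) for 3 h. Fluorescence from LiveBLAzer B/G FRET substrate is read after 2 h at room temperature.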
# [19] = biological target: Beta-2 adrenergic receptor (Homo sapiens) (UniProt P07550); test: Adrenergic beta2 receptor (ADRB2) small molecule agonists, cell-based qHTS assay (AID 1963593);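 further: CHO cells stably overexpressing human ADRB2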
# In short: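 CHO cells stably over-expressing ADRB2 were plated overnight at 37C, then dosed with compounds plus a stimulation mix containing 100uM IBMX and 25uM Ro-20-1724 for 0.5hr at room temperature. cAMP was measured by HTRF competition, 1hr.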
SMILES,Potency [1],Potency [2],Potency [3],Potency [4],Potency [5],Potency [6],Potency [7],Potency [8],Potency [9],Potency [10],Potency [11],Potency [12],Potency [13],Potency [14],Potency [15],Potency [16],Potency [17],Potency [18],Potency [19]
CC(O)CCl (centres undefined),inactive,inactive,inactive,inactive,inactive,inactive,inactive,inactive,inactive,inactive,inactive,inactive,inactive,inactive,inactive,–,–,–,–
S=C=NCc1ccccc1,27.6 µM (active),inactive,inactive,inactive,–,inactive,inactive,inactive,–,inactive,inactive,inactive,inactive,inactive,inactive,inactive,inactive,inactive,–
Nc1ccc([N+](=O)[O-])cc1[N+](=O)[O-],inactive,inactive,inactive,inactive,inactive,inactive,inactive,–,inactive,inactive,inactive,inactive,inactive,–,–,–,–,inactive,–
Nc1ccc(Cl)cc1C(=O)c1ccccc1,inactive,inactive,inactive,inactive,–,–,–,–,–,inactive,inactive,–,inactive,inactive,inactive,inactive,–,inactive,–
Cc1c(F)c(F)c(COC(=O)C2C(/C=C(\Cl)C(F)(F)F)C2(C)C)c(F)c1F (centres undefined),30.6 µM (active),inactive,inactive,inactive,inactive,inactive,inactive,inactive,inactive,inactive,inactive,–,inactive,–,inactive,inactive,–,inactive,–
CC(C1CC1)C(O)(Cn1cncn1)c1ccc(Cl)cc1 (centres undefined),inactive,inactive,inactive,inactive,inactive,inactive,–,–,inactive,inactive,inactive,inactive,inactive,inactive,inactive,inactive,inactive,–,–
C[C@H]1CCC[C@H](O)CCCCCc2cc(O)cc(O)c2C(=O)O1,inactive,inactive,inactive,inactive,inactive,inactive,inactive,–,–,inactive,inactive,–,–,–,inactive,inactive,inactive,inactive,–
Oc1c(Cl)c(Cl)cc(Cl)c1Cl,inactive,inactive,inactive,inactive,inactive,inactive,inactive,inactive,inactive,inactive,inactive,–,inactive,inactive,inactive,inactive,–,–,inactive
